Results on six compounds are retold here after PubChem BioAssay (NCATS).

Several values for one entry are separate records, joined by “and”; a condition that tells them apart may be missing. Equal entries are not always repeated. Values without a mark were called inactive. Results filed as inconclusive are left out. A structure can be active in one record and inactive in another. Activity calls are given as the source filed them. Unless noted, calls follow the shape of the dose curve; as a rule, active = well fitted curve in the direction sought with a large enough effect; inconclusive = small, poorly fitted or top-dose-only effect, or another doubt; inactive = no such curve, though single readings can be large; an effect the other way counts as inactive or inconclusive.

Test [1] can be described thus: Cell Viability - MRC5 (AID 434; calls by dose curve;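 also: potency is read from the fitted curve at half-maximal effect; cells exposed to compound for 40 hours at 37 °C; potency reflects cytotoxicity seen as loss of intracellular ATP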). The settings on record: MRC5 lung fibroblast viability, qHTS. A digest of the protocol:
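ATP luminescence read-out (CellTiter-Glo, 20 min RT) after 40 hr, 37 °C compound exposure of 1500 MRC5 cells/well. Data normalized to DMSO (basal) and 100 uM tamoxifen (100% inhibition); AC50 from standard Hill equation.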
A general note: qHTS replaces the single test concentration by a dilution series.

Test [2] can be described thus: Cell Viability - HUV-EC-C (AID 542).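 Also: cells exposed to compound for 40 hours; % is scaled to controls: 0 for no effect and ±100 for the full control effect; nearly all actives have a fitted effect of over 35% in size.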 The settings on record: HUV-EC-C endothelial cell viability, qHTS; series mostly up to 92.2 µM. A digest of the protocol: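 Cells were seeded at 1000 per well and incubated 5 hr at 37 °C before compound addition. After 40 hr at 37 °C, CellTiter-Glo reagent was added for 20 min and luminescence read. AC50 values came from Hill-equation modelling.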

Test [3] in a line: Cellular Toxicity (caspase-3) HepG2 (AID 654).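 Also: cells exposed to compound for 16 hours before reading; 0% = DMSO alone and 100% = caspase signal from 100 µM tamoxifen.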 The settings on record: HepG2 caspase-3 activation, luminescence; series mostly up to 92.2 µM. An outline of the steps: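 Caspase 3/7 activation in HepG2 is measured as rising luminescence after a 16 hr treatment at 37 °C. Values are scaled between DMSO basal and 100 uM tamoxifen, and AC50 is fitted with the Hill equation.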
Test [4] is described as follows: Cellular Toxicity (caspase-3) HUV-EC-C (AID 656). The conditions noted are these: HUV-EC-C cells, caspase-3 activation (apoptosis); series mostly up to 92.2 µM. A digest of the protocol:
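Read-out: luminescence proportional to caspase 3/7 activity, measured 20 min after adding Caspase-Glo 3/7 reagent. Cells (HUV-EC-C) had received compound for 16 hr at 37°C. Increases relative to DMSO and 100 uM tamoxifen gave concentration-response AC50 values.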

Test [5] in a line: Cellular Toxicity (caspase-3) MRC-5 (AID 659). The conditions noted are these: MRC-5 cells, luminescence, normalized: DMSO 0%, 10 µM staurosporine 100%; series mostly up to 91.7 µM. A digest of the protocol:
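MRC-5 fibroblasts, 1500/well; 16 h cpd, 37 °C; Caspase-Glo 3/7, 1 h RT; lumi read. Norm: DMSO = 0%, 10 uM staurosporine = 100%. Hill-fit AC50 from qHTS conc-response.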

Test [6] can be described thus: Cellular Toxicity (caspase-3) SK-N-SH (AID 661). The settings on record: SK-N-SH caspase-3 activation, qHTS, DMSO as zero, staurosporine as full; series mostly up to 91.7 µM. An outline of the steps:
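Cells were seeded and incubated 5 hr at 37 °C, dosed with compound over a concentration range for 16 hr, then given Caspase-Glo 3/7 reagent for 1 hr at room temperature before luminescence reading.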

Test [7] is described as follows: Cellular Toxicity (caspase-3) Hek293 (AID 664).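 Also: cells exposed to compound for 16 h at 37 °C before readout.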 The settings on record: HEK293 caspase-3 activation, DMSO = 0%, 100 µM tamoxifen = 100%; at 92.2 µM (top of the series). A digest of the protocol:
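qHTS, HEK293 (human embryonic kidney), 16 h cpd exposure in complete medium. Caspase-3/7 activation = luminescence increase; normalized to DMSO/100 uM tamoxifen; Hill-fit AC50.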

Test [8] can be described thus: Cellular Toxicity (caspase-3) N2a (AID 665).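 Also: compound exposure lasted 16 h at 37 °C before readout.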 The conditions noted are these: N2a cells, luminescence, normalized: DMSO 0%, 10 µM staurosporine 100%; series mostly up to 92.2 µM. A digest of the protocol: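 Caspase-3/7 activation, measured as increased luminescence from aminoluciferin release, is quantified in mouse N2a cells exposed to compounds for 16 h. Values are normalized to DMSO and 10 uM staurosporine, with AC50 derived by Hill modelling.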

Test [9] in a line: Cellular Toxicity (caspase-3) NIH 3T3 (AID 666).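 Also: caspase signal read after 16 h compound exposure; 0% = DMSO basal and 100% = 100 µM tamoxifen stimulation.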 The conditions noted are these: NIH 3T3 caspase-3 activation, apoptosis/toxicity, 0% DMSO, 100% is 100 µM tamoxifen; series mostly up to 92.2 µM. A digest of the protocol: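 Cells were plated at 1000 per well and incubated 5 hr at 37°C, then compound was added for 16 hr. Caspase-Glo 3/7 reagent followed for 20 min at room temperature before luminescence was read.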

Test [10] can be described thus: Cellular Toxicity (caspase-3) Renal Proximal Tubule (AID 667).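 Also: cells exposed to compound for 16 hours at 37 °C before detection.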 The conditions noted are these: renal proximal tubule cells, primary cells freshly taken from rat; Potency: caspase-3 activation; series mostly up to 91.7 µM. A digest of the protocol: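 In qHTS format, rat primary proximal tubule cells seeded at 1000 per well are exposed to compounds for 16 hours at 37 °C. An increase in Caspase-Glo 3/7 luminescence indicates caspase activation.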

Test [11] can be described thus: MultiTox-Fluor Cytotoxicity Assay - LYMP1-001 - Dead Cells (AID 946). Also: potency is read from the fitted curve at half-maximal effect. The conditions noted are these: LYMP1-001 lymphoblastoid cells, dead-cell protease fluorescence; series mostly up to 92.2 µM. A digest of the protocol:
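LYMP1-001 lymphoblastoid cells (2500/well) treated 16 h at 37 C. Dead-cell protease cleavage of bis-AAF-R110 read at Ex/Em 485/520. Normalized to DMSO and 15 uM tetraoctylammonium bromide; AC50 from Hill fits.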

Test [12] can be described thus: MultiTox-Fluor Cytotoxicity Assay - LYMP1-003 - Dead Cells (AID 961). Also: nearly all actives have a fitted effect of over 70% in size. Also: potency is read from the fitted curve at half-maximal effect. The conditions noted are these: LYMP1-003 lymphoblastoid cells, dead-cell protease fluorescence; series mostly up to 92.2 µM. A digest of the protocol: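 LYMP1-003 human lymphoblastoid cells (2500/well) exposed to compound 16 h at 37 C in complete medium; dead-cell protease read with bis-AAF-R110 fluorescence (Ex/Em 485/520) after 60 min at room temperature. Normalized to DMSO and 15 uM tetraoctylammonium bromide; AC50 from Hill fit.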

Test [13] can be described thus: MultiTox-Fluor Cytotoxicity Assay - LYMP1-003 - Live Cells (AID 962).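 Also: 0% = DMSO only and full loss = 92 µM tetraoctylammonium bromide; cytotoxic hits lower the live-cell protease signal.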 The conditions noted are these: LYMP1-003 lymphoblastoid cells, MultiTox-Fluor live-cell protease fluorescence; series mostly up to 92.2 µM. An outline of the steps:
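Acute cytotoxicity is scored as a drop in live-cell protease activity in human lymphoblastoid LYMP1-003 cells after 16 hr compound exposure at 37 C. AC50 values come from Hill-equation modelling of concentration-response data.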

The nature of test [14]: Cell Viability - LYMP1-003 - Assay at 24 hr (AID 963).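 Also: plate controls were DMSO only for no effect and tetraoctylammonium bromide positive control for full effect.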 The settings on record: LYMP1-003 lymphoblastoid cell viability; series mostly up to 92.2 µM. An outline of the steps: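 Cytotoxicity is scored as a concentration-dependent fall in ATP-linked luciferase signal in human lymphoblastoid LYMP1-003 cells treated 24 hr at 37 C in complete culture medium.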
The nature of test [15]: Cell Viability - LYMP1-002 - Assay at 24 hr (AID 993). Also: potency is read from the fitted curve at half-maximal effect. The conditions noted are these: LYMP1-002 lymphoblastoid cells viability; series mostly up to 92.2 µM. An outline of the steps: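 Acute toxicity is measured as concentration-dependent loss of cellular ATP in a human lymphoblastoid line (Coriell LYMP1-002) after 24 h treatment in complete medium. ATP is quantified by luciferase luminescence and AC50 derived by Hill modelling.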

A short description of test [16]: qHTS Assay for Identification of Small Molecule Inducers of Hypoxia Response (AID 2120; active = well fitted curve in the direction sought with a large enough effect in the signal ratio, with a control signal flat, not every such curve was filed as active; the % refers to the signal ratio; also: potency is read from the fitted curve at half-maximal effect; as to activation: 0% is about no effect). The conditions noted are these: hypoxia response reporter cells, beta-lactamase ratio readout; series mostly up to 104 µM. A digest of the protocol: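 Cell-based qHTS for reporter induction: hypoxia response element controlled beta-lactamase in ME-180 cells. Compounds incubated 17 h at 37 degrees C; activity from blue/green (460/530 nm) ratio, inducers ranked by AC50.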

Test [17] has as its target Peroxisome proliferator-activated receptor alpha (Homo sapiens) (UniProt Q07869). The test can be described thus: qHTS assay for small molecule agonists of the peroxisome proliferator-activated receptor alpha (PPARalpha) signaling pathway (AID 651778). Also: % of control where 0% means no effect. The conditions noted are these: PathHunter PPARalpha complementation, chemiluminescence, 6 h; max response: active compounds read high. An outline of the steps: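 Enzyme-fragment complementation assay in which ligand-bound PPARalpha translocates and forms an active enzyme that generates chemiluminescence. Cells were plated overnight, exposed to compound for 6 hr at 37 C, and then given detection reagent for 60 min at room temperature.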

Test [18] in a line: qHTS assay for small molecule agonists of the antioxidant response element (ARE) signaling pathway measured by Nrf2-dependant transcriptional activity - cell viability counter screen (AID 720653; active = well fitted curve in the direction sought with a large enough effect in the repeat runs; an effect the other way counts as inactive or inconclusive; also: potency is read from the fitted curve at half-maximal effect; as to max response: % is scaled to controls: 0 for no effect and ±100 for the full control effect). The conditions noted are these: ARE-bla HepG2 viability, CellTiter-Glo ATP luminescence, 16 h; max response: active compounds read low. An outline of the steps: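 ARE-bla HepG2 cells treated with compounds for 16 h at 37C; this counter screen measures viability as intracellular ATP by CellTiter-Glo luminescence after 30 min at room temperature.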

The nature of test [19]: qHTS assay for cell viability of HEK293 cells (AID 743288). Also: nearly all actives have a fitted effect of over 50% in size. Also: potency is read from the fitted curve at half-maximal effect. As to max response: % is scaled to controls: 0 for no effect and ±100 for the full control effect. The conditions noted are these: ATP luminescence (CellTiter-Glo), 18 h; max response: active compounds read low. An outline of the steps: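 Quantitative high-throughput screen: compounds were pinned onto parental HEK293 cells (2,000 per well) after a minimum 5 h settling at 37 C, incubated 18 h at 37 C, and intracellular ATP measured by luciferase luminescence.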

Test [20] can be described thus: qHTS assay for cell viability of the p53RE-bla HCT-116 cell line (AID 743292). Also: % is scaled to controls: 0 for no effect and ±100 for the full control effect; nearly all actives have a fitted effect of over 55% in size. The conditions noted are these: p53RE-bla HCT-116 viability, ATP luminescence, 16 h; series mostly up to 95 µM. A digest of the protocol: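 HCT-116 p53RE-bla cells seeded 4,000/well; 5 h at 37 C; compound (DMSO) added; 16 h at 37 C; CellTiter-Glo added, 30 min RT; luminescence read.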

Sequence of Peroxisome proliferator-activated receptor alpha (Homo sapiens) (Q07869 whole entry, looked up, the tested form may be a part): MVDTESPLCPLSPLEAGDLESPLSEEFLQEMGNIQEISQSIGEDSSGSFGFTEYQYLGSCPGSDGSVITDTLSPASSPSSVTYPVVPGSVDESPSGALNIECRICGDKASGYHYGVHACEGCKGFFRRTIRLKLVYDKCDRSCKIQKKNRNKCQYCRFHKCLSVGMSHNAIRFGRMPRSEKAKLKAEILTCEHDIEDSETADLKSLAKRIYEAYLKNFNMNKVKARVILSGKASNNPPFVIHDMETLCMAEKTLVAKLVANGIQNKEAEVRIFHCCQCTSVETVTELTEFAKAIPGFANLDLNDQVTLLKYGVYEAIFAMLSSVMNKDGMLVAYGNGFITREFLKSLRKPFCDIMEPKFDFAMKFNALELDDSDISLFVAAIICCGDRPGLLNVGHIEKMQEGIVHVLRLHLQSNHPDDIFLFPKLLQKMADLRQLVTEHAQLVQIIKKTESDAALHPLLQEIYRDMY

Take `C=CC(C)(O)CCCC(C)CCCC(C)CCCC(C)C` (configuration not stated): the Potency in test [1] was > 92 µM. Further, the Potency result in test [2], in test [3], in test [4], in test [10], in test [11] and in test [12] was “inactive” throughout. In addition, the Potency result in test [13], in test [14], in test [15], in test [16] and in test [20] was “inactive” throughout. Moreover, the call in test [5], in [6], in test [8] and in [9] was inactive. The caspase-3 activation in [7] was 1.05%. Moreover, the max response in test [17] was 2.41%; in test [18], 0.618%; in test [19], -8.32%.

Take `C/C=C1/C(=O)C[C@H]2[C@@H]3CCC4=CC(=O)CC[C@]4(C)[C@H]3CC[C@]12C`: the Potency was > 92 µM in [1], 39.8 µM (active) in [11], 50.1 µM (active) in [12] and 50.1 µM (active) in test [15]. Moreover, the Potency entry in [2], in test [3], in test [4], in [10], in test [13] and in test [16] was “inactive” in each case. Besides, in test [20], the Potency result is “inactive”. The compound was classed as inactive in test [5], in test [6], in test [8] and in test [9]. For the same compound, the figures for the max response in test [17] and in test [18] were -2.73% and -1.31%, respectively.

For the compound `C=Cc1cccc(C)c1`, the Potency in test [1] is > 92 µM. Besides, the Potency entry in [2], in test [3], in test [4], in [10], in [11] and in test [12] was “inactive” in each case. For the same compound, the Potency result in test [13], in [14], in [15], in [16] and in test [20] was “inactive” throughout. For the same compound, the outcome in [5], in [6], in [8] and in [9] was inactive. For the same compound, the caspase-3 activation in test [7] is -0.822%. Besides, the figures for the max response in test [17], in [18] and in [19] were -4.17%, 10.9% and 2.72%, respectively.

For `CCCCOC(=O)COc1ccc(Cl)cc1Cl`, the Potency in [1] is > 92 µM. The Potency entry in test [2], in test [3], in test [4], in test [10], in test [11] and in [12] was “inactive” each time. Also, the Potency result in test [13], in [14], in [15], in test [16] and in [20] was “inactive” in each case. For the same compound, the compound was classed as inactive in test [5], in test [6], in test [8] and in test [9]. Besides, in test [7], the caspase-3 activation is -0.377%. The max response in test [17] is 7.72% and -1.16%; in [18], -6.14% and -13.6%; in test [19], -2.46% and -7.81%.

`Oc1ccc(O)c2c(O)cccc12`: the Potency in test [1] is > 92 µM. Besides, the Potency entry in test [2], in test [3], in test [4], in test [10], in test [11] and in test [12] was “inactive” throughout. In addition, the Potency entry in test [13], in [14], in test [15], in test [16] and in test [20] was “inactive” each time. For the same compound, the call in test [5], in [6], in test [8] and in test [9] was inactive. In [7], the caspase-3 activation was 18%. Besides, the max response was 5.73% in [17], -23% in test [18] and -5% in [19].

For `Cc1c2ccccc2c(C)c2c1ccc1ccccc12`, the Potency in test [1] was 17.9 µM (active); in test [12] it was 39.8 µM (active); in [16], 44.7 µM (active); in test [18], 44.7 µM (active); in test [19], 44.7 µM (active). Further, the Potency entry in test [3], in test [4], in test [10], in test [13], in test [14] and in test [15] was “inactive” throughout. Moreover, the Potency entry in test [20] was “inactive”. Also, the compound was classed as inactive in test [5], in test [6], in test [8] and in test [9]. For the same compound, the caspase-3 activation in test [7] is 2.33%. The max response in [17] is 2.82% and -0.29%; in [18], -7.46%; in test [19] it was -28%.
